MITF inh – inhibitors of human MITF. AlphaScreen MITF homodimerization, bead proximity signal. inhibition, % at 2.6 µM. O75030. 650,000 compounds, 0.91% hits; in the data active means inhibition above about 50%;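 further: 0% = vehicle wells with protein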
Target sequence (O75030 whole entry, looked up): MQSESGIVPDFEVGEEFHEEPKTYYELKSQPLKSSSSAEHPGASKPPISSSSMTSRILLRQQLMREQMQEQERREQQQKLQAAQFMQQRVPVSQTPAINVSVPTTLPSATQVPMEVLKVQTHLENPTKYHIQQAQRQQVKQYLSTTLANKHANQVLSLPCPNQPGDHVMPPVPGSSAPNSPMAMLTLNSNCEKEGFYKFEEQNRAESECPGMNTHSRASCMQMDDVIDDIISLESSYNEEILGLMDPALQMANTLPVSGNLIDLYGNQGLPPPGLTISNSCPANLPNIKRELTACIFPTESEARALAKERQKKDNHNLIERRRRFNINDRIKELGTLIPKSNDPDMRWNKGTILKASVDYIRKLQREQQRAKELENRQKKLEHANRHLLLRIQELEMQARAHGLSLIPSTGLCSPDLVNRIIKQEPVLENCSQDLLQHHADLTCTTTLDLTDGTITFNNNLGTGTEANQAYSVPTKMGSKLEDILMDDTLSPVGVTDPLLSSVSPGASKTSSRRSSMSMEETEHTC
TEAD-YAP block – TEAD-YAP interaction inhibition; HEK-TIYL cells, TEAD-Gal4/YAP UAS-luciferase luminescence; inhibition, % at 9.12 µM; 640,000 compounds, 1.4% hits; AID 1259422; in the data active means inhibition above about 32%;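 further: 0% = median of test compound wells and 100% = reference inhibitor wells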
FBW7 act – human FBW7 E3 ligase activation, primary screen; Q969H0; AID 1259310; 650,000 compounds, 0.13% hits; AlphaScreen FBW7–phospho-cyclin E peptide binding, activator screen; normalized activity (activation), % at 26.1 µM; in the data active means normalized activity above about 1.9%;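 further: purified mutant Fbw7 with reduced substrate affinity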
GPR151 ag – activates the human receptor GPR151; 650,000 compounds, 1% hits; activation, % at 11.2 µM; PathHunter beta-arrestin GPR151 cells, luminescence; Q8TDV0; in the data active means activation above about 4.9%;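 further: 0% = median of compound wells and 100% = cells with positive control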
MITF confirm – confirmation of human MITF inhibitors; shares compounds with MITF inh; AlphaScreen MITF homodimerization, biotin/His-MITF beads; inhibition, % at 2.6 µM; 4,700 compounds, 16% hits;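 active means inhibition above a cutoff derived from the DMSO control wells, cut at about 28% in these data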;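 further: 0% = MITF dimer wells with DMSO only; inhibitors lower the bead chemiluminescence by keeping MITF from dimerizing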
AS interf DR – optically interferes with AlphaScreen signal in dose response; shares compounds with MITF inh; AlphaScreen optical interference counterscreen, cell-free; IC50, µM; 480 compounds, 6% hits; call rule not given here
AS interf ctr – counter-screen: compounds optically interfering with AlphaScreen; 4,700 compounds, 7.6% hits; AID 1259376; LysRS AlphaScreen counterscreen, signal interference, triplicate; inhibition, % at 2.6 µM; shares compounds with MITF inh;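 active means inhibition above a cutoff derived from the DMSO control wells, cut at about 30% in these data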
The depositor's hits bear a star; / = no result given. A selection: hits, their analogues and other compounds. The true share with any hit is near 3.5%.

SMILES	MITF inh	TEAD-YAP block	FBW7 act	GPR151 ag	MITF confirm	AS interf ctr	others
COc1ccccc1CN1CCC(N2CC(C)OC(C)C2)CC1 (stereo not given)	52*	10	0	0	-13	-5
CC(NC(=O)C1CC1)C(c1cccs1)N1CCN(c2ccccc2F)CC1 (stereo not given)	0	3	0	2	/	/
Fc1ccc(OCCCn2cncn2)cc1	71*	4	0	0	8	19
O=C(Nc1cc(=O)[nH]c(=O)[nH]1)c1cc([N+](=O)[O-])ccc1Cl	25	-12	0	1	/	/
Cc1ccc(OCCN2CCCC(C)C2)c([N+](=O)[O-])c1 (stereo not given)	58*	8	0	-1	13	12
CSC(Nc1ccc(F)c(C)c1)=C(C#N)C#N	3	31	1	-1	/	/
Cc1cc(C(C)(C)C)ccc1OCCn1ccnc1	70*	1	0	-2	4	15
COc1ccc(C(=O)Cn2c(=N)n(C)c3ccccc32)cc1	-5	-79	0	0	/	/
CCN1CCN(C(=O)C(c2ccccc2)c2ccccc2)CC1	-4	2	0	-2	/	/
Cc1ccc(NC(=O)c2sc3nc(C)nc(N4CCN(c5ccccn5)CC4)c3c2C)cc1	2	-10	0	-1	/	/
Cc1ccccc1NC(=O)C1(N(Cc2ccccc2)C(=O)Cc2nc(N)n[nH]2)CCCCC1	79*	0	-1	-1	101*	101*
CCOC(=O)C(Cl)NNc1ccccc1[N+](=O)[O-] (stereo not given)	72*	-9	0	-1	20	-1
O=C(NNc1cccc(F)c1)C(O)(c1ccccc1)c1ccccc1	-12	3	0	0	/	/
CCC(=O)N(CCOC)Cc1cc2cc(C)c(C)cc2nc1Cl	7	5	0	1	/	/
Nc1ccc2nc(SCC(=O)Nc3ccccc3)sc2c1	4	-38	0	2	/	/
Cc1ccc(OCCCN(C)C)c([N+](=O)[O-])c1	68*	-3	0	0	-1	10
COc1ccc(CN(C)CCc2ccccn2)cc1OCc1ccccc1	62*	-14	0	2	4	23
CN(c1ccc(C(F)(F)F)cn1)C1CCCCC1	60*	-5	0	1	0	10
c1ccc(Oc2cccc(CN3CCN(Cc4ccccn4)CC3)c2)cc1	75*	2	0	-1	-5	5
Cc1cc(C)c(OCCOCCNCCN)c(C)c1	70*	0	0	1	-1	8
O=C(CCSc1nnc2ccccn12)Nc1ccc(F)cc1	67*	-3	0	0	11	-7
CC(C)(C)C(=O)NC(=S)Nc1cccc([N+](=O)[O-])c1	58*	-3	0	-2	-8	-3
O=C(NCCN1CCN(C(=O)c2ccc(Br)cc2)CC1)C(=O)Nc1ccc(F)cc1	-2	2	0	0	/	/
Cc1ccc(-c2nc(SCC(=O)Nc3cc(C)on3)c3[nH]cnc3n2)cc1	19	2	0	1	/	/
Cc1ccc2nsnc2c1NC(=O)c1ncn[nH]1	53*	5	0	1	11	4
SMILES	MITF inh	TEAD-YAP block	FBW7 act	GPR151 ag	MITF confirm	AS interf ctr	others
COc1ccccc1OCCN1CCOCC1	54*	-4	0	-1	6	9
Cc1cccc(NC(=O)COc2ccc([N+](=O)[O-])c(C)c2)n1	11	-6	0	1	/	/
COc1cccc(CN2CCN(Cc3ccc(Cl)cc3)CC2)c1OC	70*	-10	0	1	2	8
Cc1ccc(O)c(NC(=S)NC(=O)/C=C/c2ccco2)c1	62*	15	0	0	30*	29	AS interf DR=>6.5
COc1cc(C(=O)Nc2cccnc2)ccc1OCc1ccccc1Cl	74*	-2	0	0	-3	-2
COCCCNCCOCCOc1c(C)cc(C)cc1Cl	52*	5	0	-2	5	11
O=C(Nc1ccc(I)cc1)Nc1ccc([N+](=O)[O-])cc1	19	3	0	1	/	/
COc1ccc(NC(=O)CSc2nnc(-c3ccccn3)n2-c2ccccc2OC)cc1	10	-6	0	2	/	/
